In PubChem BioAssay AID1159580 (chemical genetic matrix, 2015):
“And” between values parts separate entries of the source, which are not always exact repeats. Equal values may be shown once. The whole screen tested about 5,500 compounds, of which about 2,000 (36%) were called active. About 18% were inconclusive and are not listed. Cut-off read from the data, not from the text of the source: active = normalized growth mostly below about 0.91 (no sharp cut-off); inconclusive = no clear call, values can overlap the other calls; inactive = mostly above about 0.92. This is one part of the list.

Test: chemical genetic growth profiling, strain panel (AID 1159580);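 note: tested at 20 µM; growth read once vehicle control cultures reached saturation at 30 °C; 1 = growth at the plate median or of vehicle wells; lower values mean less growth of the strain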
Details: growth OD
[1] = S. cerevisiae deletion strains, locus YAL013W, strain DEP1, active compounds read low
[2] = S. cerevisiae deletion strains, locus YBR229C, strain ROT2, active compounds read low
[3] = S. cerevisiae deletion strains, locus YDL101C, strain DUN1, active compounds read low
[4] = S. cerevisiae deletion strains, locus YDL134C, strain PPH21, active compounds read low
[5] = S. cerevisiae deletion strains, locus YDR150W, strain NUM1, active compounds read low
[6] = S. cerevisiae deletion strains, locus YEL061C, strain CIN8, active compounds read low
[7] = S. cerevisiae deletion strains, locus YGR078C, strain PAC10, active compounds read low
[8] = S. cerevisiae deletion strains, locus YHR030C, strain SLT2, active compounds read low
[9] = S. cerevisiae deletion strains, locus YHR087W, strain rtc3, active compounds read low
[10] = S. cerevisiae deletion strains, locus YJR043C, strain POL32, active compounds read low
[11] = S. cerevisiae deletion strains, locus YJR075W, strain HOC1, active compounds read low
[12] = S. cerevisiae deletion strains, locus YLR039C, strain RIC1, active compounds read low
[13] = S. cerevisiae deletion strains, locus YLR058C, strain SHM2 (second series), active compounds read low
[14] = S. cerevisiae deletion strains, locus YLR085C, strain ARP6, active compounds read low
[15] = S. cerevisiae deletion strains, locus YLR262C, strain YPT6, active compounds read low
[16] = S. cerevisiae deletion strains, locus YML094W, strain GIM5, active compounds read low
[17] = S. cerevisiae deletion strains, locus YMR219W, strain ESC1, active compounds read low
[18] = S. cerevisiae deletion strains, locus YMR263W, strain SAP30, active compounds read low
[19] = S. cerevisiae deletion strains, locus YNL153C, strain GIM3, active compounds read low
[20] = S. cerevisiae deletion strains, locus YNL298W, strain CLA4 (second series), active compounds read low
[21] = S. cerevisiae deletion strains, locus YNL322C, strain KRE1, active compounds read low
[22] = S. cerevisiae deletion strains, locus YNR030W, strain Alg12, active compounds read low
[23] = S. cerevisiae deletion strains, locus YPL055C, strain LGE1, active compounds read low
[24] = S. cerevisiae deletion strains, locus YPL241C, strain CIN2, active compounds read low
[25] = S. cerevisiae deletion strains, locus YPR135W, strain CTF4, active compounds read low

Measured: normalized growth

COc1cc(OC)cc(N2C(=O)C=CC2=O)c1
active: [1] 0.0543 | [2] 0.0573 | [3] 0.0709 | [4] 0.0477 | [5] 0.05 | [6] 0.0533 | S. cerevisiae deletion strains, locus YGR052W, strain FMP48, active compounds read low 0.129 | [7] 0.802 | [8] 0.0734 and 0.115 | S. cerevisiae deletion strains, locus YHR079C, strain IRE1, active compounds read low 0.231 | S. cerevisiae deletion strains, locus YHR082C, strain KSP1, active compounds read low 0.112 | [9] 0.0623 | S. cerevisiae deletion strains, locus YJL095W, strain BCK1, active compounds read low 0.127 | [10] 0.0486 | S. cerevisiae deletion strains, locus YJR066W, strain TOR1, active compounds read low 0.113 | [11] 0.0671 | S. cerevisiae deletion strains, locus YKL171W, strain NNK1, active compounds read low 0.0984 | S. cerevisiae deletion strains, locus YKL203C, strain TOR2, active compounds read low 0.107 | [12] 0.0602 | [13] 0.0529 | [14] 0.0621 | S. cerevisiae deletion strains, locus YLR113W, strain HOG1, active compounds read low 0.184 | [15] 0.0582 | [16] 0.0622 | [17] 0.0491 | [18] 0.0514 | [19] 0.0557 | S. cerevisiae deletion strains, locus YNL183C, strain NPR1, active compounds read low 0.131 | S. cerevisiae deletion strains, locus YNL207W, strain RIO2, active compounds read low 0.0908 | [20] 0.0613 | [21] 0.0499 | [22] 0.0629 | S. cerevisiae deletion strains, locus YOR119C, strain RIO1, active compounds read low 0.121 | S. cerevisiae deletion strains, locus YOR231W, strain MKK1, active compounds read low 0.185 | [23] 0.07 | [24] 0.0792 | S. cerevisiae deletion strains, locus YPL256C, strain CLN2, active compounds read low 0.146 | [25] 0.18

CCC(=O)Nc1cc(OC)cc(OC)c1
inactive: [1] 1 | [2] 1.01 | [3] 1.01 | [4] 1 | [5] 0.908 | [6] 1 | [7] 1.01 | [8] 1.01 | [9] 1 | [10] 0.963 | [11] 0.98 | [12] 1.04 | [13] 1.01 | [14] 0.973 | [15] 1.02 | [16] 1.03 | [17] 0.999 | [18] 0.987 | [19] 0.997 | [20] 1.01 | [21] 1.01 | [22] 1.01 | S. cerevisiae deletion strains, locus YOL006C, strain TOP1, active compounds read low 0.998 | [23] 1.13 | [24] 1.03 | [25] 1.06 | S. cerevisiae strains, strain wild type, active compounds read low 1.02
